Assay results as given in the supplement of paper PMC10849652.
Of roughly 7,900 targets only a part is listed; those with a hit were picked by preference. About 0.6% of all pairs of compound and target were hits.

Experiments:
Assay in all cases: log2 fold change, soluble protein after heating vs DMSO (PISA); higher = thermal stabilisation; K562 cells, 10 uM, 30 min; active = over 0.2 and 3.5 SD of the protein, either way, in both replicates (recomputed)
IRAK-1-4 Inhibitor I = compound: C1COCCN1CCN2C3=CC=CC=C3N=C2NC(=O)C4=CC(=CC=C4)[N+](=O)[O-] [IRAK-1-4 Inhibitor I]
Outline: (§1)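 K562 cells (2×10^6 cells/mL) were treated with 10 μM compound for 30 min, and aliquots were heated for 3 min over 48°C-58°C. Pooled aliquots were extracted in PBS with 0.5% NP-40 at 4°C, and the supernatant after 21,000xg for 90 min was measured by TMTpro 16plex LC-MS/MS with channel sums equalised. Reported thermal stability, relative to control samples and from duplicates, is a log2 fold change.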

ibrutinib = compound: C=CC(=O)N1CCC[C@@H](n2nc(-c3ccc(Oc4ccccc4)cc3)c3c(N)ncnc32)C1 [ibrutinib]
Outline: as §1

[1] = compound: CC(=O)c1cnc2ccc(-c3cc(Cl)c(O)c(Cl)c3)nc2c1N[C@H]1CC[C@H](CN(C)C)CC1
Outline: as §1

ralimetinib = compound: CC(C)(C)Cn1c(N)nc2ccc(-c3[nH]c(C(C)(C)C)nc3-c3ccc(F)cc3)nc21 [ralimetinib]
Outline: as §1

[2] = compound: CC(C)(O)CC(=O)NCCn1ccc2ncnc(Nc3ccc(Oc4cccc(C(F)(F)F)c4)c(Cl)c3)c21
Outline: as §1

[3] = compound: CC(C)C1=C2N=C(C=C(N2N=C1)NCC3=CC=CC=C3)NCCCCCCN
Outline: as §1

[4] = compound: CC(C)C[C@@H](C=O)NC(=O)[C@H](CC(C)C)NC(=O)[C@H](CC(C)C)NC(=O)OCc1ccccc1
Outline: as §1

pinometostat = compound: CC(C)N(C[C@H]1O[C@@H](n2cnc3c(N)ncnc32)[C@H](O)[C@@H]1O)[C@H]1C[C@@H](CCc2nc3cc(C(C)(C)C)ccc3[nH]2)C1 [pinometostat]
Outline: as §1

[5] = compound: CC1=C(C(CC(=O)N1)C2=CC=C(C=C2)C(F)(F)F)C(=O)NC3=C(C=C4C(=C3)C=NN4)F
Outline: as §1

[6] = compound: CC1=C(C2=C(C=C1)C(=O)C3=CC=CC=C3N2CCCN)C
Outline: as §1

Measured: log2 fold change

UBE3D (UniProt Q7Z6J8)
UniProt Q7Z6J8, sequence (Q7Z6J8 whole entry, looked up): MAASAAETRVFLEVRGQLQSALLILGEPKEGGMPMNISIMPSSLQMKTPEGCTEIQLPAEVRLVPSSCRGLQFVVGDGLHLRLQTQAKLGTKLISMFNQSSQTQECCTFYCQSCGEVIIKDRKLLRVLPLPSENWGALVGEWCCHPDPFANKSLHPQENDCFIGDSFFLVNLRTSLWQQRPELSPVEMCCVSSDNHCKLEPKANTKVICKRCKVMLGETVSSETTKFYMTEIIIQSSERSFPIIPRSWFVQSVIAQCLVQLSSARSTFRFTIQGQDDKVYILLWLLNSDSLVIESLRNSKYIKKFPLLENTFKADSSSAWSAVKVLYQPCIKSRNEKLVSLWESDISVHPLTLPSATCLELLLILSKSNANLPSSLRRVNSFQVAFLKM
inactive: IRAK-1-4 Inhibitor I 0.029 | ibrutinib 0.047 | [1] 0.026 | ralimetinib 0.015 | [2] 0.088 | [3] 0.011 | [4] -0.061 | pinometostat -0.012 | [5] -0.045 | [6] 0.051

TRAPPC3 (UniProt O43617)
UniProt O43617, sequence (O43617 whole entry, looked up): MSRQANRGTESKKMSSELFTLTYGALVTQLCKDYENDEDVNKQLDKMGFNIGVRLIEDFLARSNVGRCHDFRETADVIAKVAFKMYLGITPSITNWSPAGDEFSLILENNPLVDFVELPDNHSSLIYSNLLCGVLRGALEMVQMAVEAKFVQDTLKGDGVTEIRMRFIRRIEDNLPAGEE
inactive: IRAK-1-4 Inhibitor I 0.03 | ibrutinib -0.032 | [1] -0.056 | ralimetinib -0.083 | [2] -0.033 | [3] -0.105 | [4] 0.001 | pinometostat -0.029 | [5] 0.031 | [6] 0.008

VPS35L (UniProt Q7Z3J2)
inactive: IRAK-1-4 Inhibitor I -0.012 | ibrutinib -0.006 | [1] -0.028 | ralimetinib 0.05 | [2] -0.097 | [3] -0.046 | [4] 0.036 | pinometostat 0.043 | [5] -0.013 | [6] 0.024

TMEM189-UBE2V1 (UniProt I3L0A0)
inactive: IRAK-1-4 Inhibitor I 0.048 | ibrutinib 0.022 | [1] -0.022 | ralimetinib 0.006 | [2] -0.024 | [3] 0.031 | [4] -0.028 | pinometostat -0.046 | [5] 0.03 | [6] 0.037

TRAPPC2L (UniProt Q9UL33)
inactive: IRAK-1-4 Inhibitor I -0.013 | ibrutinib 0.003 | [1] -0.004 | ralimetinib -0.125 | [2] -0.11 | [3] -0.083 | [4] 0.24 | pinometostat 0.001 | [5] 0.062 | [6] 0.014

WDR61 (UniProt Q9GZS3)
inactive: IRAK-1-4 Inhibitor I 0.037 | ibrutinib -0.015 | [1] -0.057 | ralimetinib -0.049 | [2] 0.008 | [3] -0.016 | [4] -0.009 | pinometostat 0.028 | [5] 0.013 | [6] 0.004

UPF3B (UniProt Q9BZI7)
inactive: IRAK-1-4 Inhibitor I -0.099 | ibrutinib 0.158 | [1] 0.265 | ralimetinib 0.27 | [2] 0.057 | [3] -0.02 | [4] 0.19 | pinometostat 0.394 | [5] -0.002 | [6] -0.183

TNPO3 (UniProt Q9Y5L0)
inactive: IRAK-1-4 Inhibitor I -0.006 | ibrutinib -0.02 | [1] -0.014 | ralimetinib 0.024 | [2] -0.156 | [3] -0.154 | [4] -0.08 | pinometostat 0.006 | [5] 0.036 | [6] -0.02

UFL1 (UniProt O94874)
inactive: IRAK-1-4 Inhibitor I -0.048 | ibrutinib -0.037 | [1] -0.022 | ralimetinib 0.073 | [2] -0.055 | [3] -0.142 | [4] 0.015 | pinometostat 0.042 | [5] -0.017 | [6] 0.026

TRIM28 (UniProt Q13263)
UniProt Q13263, sequence (Q13263 whole entry, looked up): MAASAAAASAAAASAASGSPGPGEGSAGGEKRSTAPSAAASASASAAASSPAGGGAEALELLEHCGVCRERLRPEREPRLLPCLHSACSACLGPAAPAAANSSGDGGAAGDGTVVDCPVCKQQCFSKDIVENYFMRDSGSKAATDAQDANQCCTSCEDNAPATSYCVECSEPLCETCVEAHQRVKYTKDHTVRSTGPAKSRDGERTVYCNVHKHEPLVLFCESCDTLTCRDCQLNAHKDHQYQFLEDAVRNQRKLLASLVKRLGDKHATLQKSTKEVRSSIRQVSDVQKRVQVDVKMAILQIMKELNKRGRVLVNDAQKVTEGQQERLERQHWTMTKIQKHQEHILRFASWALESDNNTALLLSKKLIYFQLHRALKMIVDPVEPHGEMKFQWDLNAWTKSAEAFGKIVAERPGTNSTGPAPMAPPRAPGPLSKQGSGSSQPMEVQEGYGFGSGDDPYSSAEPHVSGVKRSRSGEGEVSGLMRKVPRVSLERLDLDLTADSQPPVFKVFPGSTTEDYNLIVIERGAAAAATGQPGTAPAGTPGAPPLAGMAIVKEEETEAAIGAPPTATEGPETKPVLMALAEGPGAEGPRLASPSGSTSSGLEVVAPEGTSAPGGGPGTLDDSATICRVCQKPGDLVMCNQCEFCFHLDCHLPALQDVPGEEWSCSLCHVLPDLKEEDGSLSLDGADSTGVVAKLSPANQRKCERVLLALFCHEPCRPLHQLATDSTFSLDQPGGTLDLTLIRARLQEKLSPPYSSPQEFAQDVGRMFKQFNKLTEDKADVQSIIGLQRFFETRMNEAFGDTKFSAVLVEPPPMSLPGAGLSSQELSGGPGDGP
inactive: IRAK-1-4 Inhibitor I -0.008 | ibrutinib -0.033 | [1] 0.052 | ralimetinib -0.003 | [2] -0.035 | [3] -0.087 | [4] 0.018 | pinometostat -0.056 | [5] -0.002 | [6] -0.152

U2AF1 isoform 2 (UniProt Q01081)
UniProt Q01081, sequence (Q01081 whole entry, looked up): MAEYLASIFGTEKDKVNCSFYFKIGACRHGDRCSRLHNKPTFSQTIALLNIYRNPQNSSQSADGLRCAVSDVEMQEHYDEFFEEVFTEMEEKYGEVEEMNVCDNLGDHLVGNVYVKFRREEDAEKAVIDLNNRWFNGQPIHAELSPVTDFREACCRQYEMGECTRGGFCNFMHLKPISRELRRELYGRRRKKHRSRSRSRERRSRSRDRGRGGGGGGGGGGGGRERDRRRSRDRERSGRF
inactive: IRAK-1-4 Inhibitor I -0.133 | ibrutinib 0.073 | ralimetinib 0 | [2] 0.042 | [3] -0.083 | [4] 0.022 | pinometostat -0.04 | [5] -0.062 | [6] 0.169
active: [1] -0.519

USP34 (UniProt Q70CQ2)
inactive: IRAK-1-4 Inhibitor I 0.005 | ibrutinib -0.091 | [1] -0.033 | ralimetinib -0.017 | [2] -0.14 | [3] -0.114 | [4] -0.016 | pinometostat 0.079 | [5] -0.04 | [6] -0.176

UBAP2L isoform 5 (UniProt Q14157)
inactive: IRAK-1-4 Inhibitor I 0.053 | ibrutinib 0.04 | [1] 0.017 | ralimetinib -0.007 | [2] 0.003 | [3] 0.053 | [4] -0.012 | pinometostat -0.032 | [5] 0.009 | [6] 0.068

TMEM128 (UniProt Q5BJH2)
UniProt Q5BJH2, sequence (Q5BJH2 whole entry, looked up): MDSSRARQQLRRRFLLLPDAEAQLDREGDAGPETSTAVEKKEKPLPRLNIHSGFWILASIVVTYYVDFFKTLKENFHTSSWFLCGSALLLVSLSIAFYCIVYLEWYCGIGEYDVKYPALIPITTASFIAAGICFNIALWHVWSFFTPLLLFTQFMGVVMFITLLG
active: [1] 0.45
inactive: IRAK-1-4 Inhibitor I -0.046 | ibrutinib -0.025 | ralimetinib -0.036 | [2] -0.051 | [3] 0.028 | [4] 0.108 | pinometostat 0.122 | [5] 0.001 | [6] 0

UGGT1 (UniProt Q9NYU2)
UniProt Q9NYU2, sequence (Q9NYU2 whole entry, looked up): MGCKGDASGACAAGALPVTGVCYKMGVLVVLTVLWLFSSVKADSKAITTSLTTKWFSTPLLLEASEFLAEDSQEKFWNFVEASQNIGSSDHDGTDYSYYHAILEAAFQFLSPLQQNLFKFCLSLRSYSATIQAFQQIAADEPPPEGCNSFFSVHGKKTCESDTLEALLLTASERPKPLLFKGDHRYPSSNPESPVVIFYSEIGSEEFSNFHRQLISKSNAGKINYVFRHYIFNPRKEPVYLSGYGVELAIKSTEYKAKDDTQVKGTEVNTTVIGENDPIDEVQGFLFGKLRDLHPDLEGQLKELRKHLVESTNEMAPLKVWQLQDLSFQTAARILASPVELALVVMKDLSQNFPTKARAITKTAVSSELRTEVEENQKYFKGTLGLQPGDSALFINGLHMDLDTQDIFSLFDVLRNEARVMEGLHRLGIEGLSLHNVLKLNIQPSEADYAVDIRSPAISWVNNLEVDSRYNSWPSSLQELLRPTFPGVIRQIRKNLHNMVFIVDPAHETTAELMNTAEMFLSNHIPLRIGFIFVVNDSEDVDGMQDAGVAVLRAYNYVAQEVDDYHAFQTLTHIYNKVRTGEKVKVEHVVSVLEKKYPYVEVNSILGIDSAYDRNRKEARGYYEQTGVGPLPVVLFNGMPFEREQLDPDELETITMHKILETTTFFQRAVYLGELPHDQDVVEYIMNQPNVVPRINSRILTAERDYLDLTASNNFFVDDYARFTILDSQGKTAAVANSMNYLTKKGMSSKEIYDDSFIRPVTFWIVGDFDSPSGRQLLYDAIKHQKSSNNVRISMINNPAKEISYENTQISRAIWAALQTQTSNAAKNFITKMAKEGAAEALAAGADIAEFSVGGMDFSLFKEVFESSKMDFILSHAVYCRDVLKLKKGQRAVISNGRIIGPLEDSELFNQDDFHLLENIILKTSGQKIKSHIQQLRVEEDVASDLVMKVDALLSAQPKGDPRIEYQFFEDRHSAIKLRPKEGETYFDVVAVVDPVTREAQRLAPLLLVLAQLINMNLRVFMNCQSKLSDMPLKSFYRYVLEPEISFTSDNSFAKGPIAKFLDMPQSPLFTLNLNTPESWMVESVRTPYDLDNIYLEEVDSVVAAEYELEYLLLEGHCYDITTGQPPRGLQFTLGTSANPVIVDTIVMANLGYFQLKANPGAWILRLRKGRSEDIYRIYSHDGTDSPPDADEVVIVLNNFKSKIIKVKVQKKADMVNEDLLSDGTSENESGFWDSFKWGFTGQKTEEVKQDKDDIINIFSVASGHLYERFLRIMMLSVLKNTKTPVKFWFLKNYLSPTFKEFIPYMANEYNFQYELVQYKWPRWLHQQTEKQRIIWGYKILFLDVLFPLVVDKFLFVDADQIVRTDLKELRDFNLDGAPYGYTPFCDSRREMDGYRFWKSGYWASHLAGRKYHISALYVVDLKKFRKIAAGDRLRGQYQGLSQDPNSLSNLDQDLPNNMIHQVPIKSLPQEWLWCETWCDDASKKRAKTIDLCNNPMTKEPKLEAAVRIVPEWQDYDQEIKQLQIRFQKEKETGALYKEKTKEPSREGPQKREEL
inactive: IRAK-1-4 Inhibitor I -0.011 | ibrutinib -0.027 | [1] 0.001 | ralimetinib 0.001 | [2] -0.028 | [3] -0.007 | [4] -0.038 | pinometostat 0.028 | [5] -0.003 | [6] 0.023

UBA6
inactive: IRAK-1-4 Inhibitor I -0.038 | ibrutinib -0.01 | [1] -0.009 | ralimetinib -0.002 | [2] -0.012 | [3] -0.044 | [4] -0.025 | pinometostat 0.004 | [5] -0.044 | [6] 0.106

WDHD1 (UniProt O75717)
inactive: IRAK-1-4 Inhibitor I -0.055 | ibrutinib 0.006 | [1] -0.087 | ralimetinib -0.038 | [2] -0.065 | [3] -0.125 | [4] 0 | pinometostat -0.03 | [5] -0.02 | [6] -0.063

UHRF1BP1 (UniProt Q6BDS2)
inactive: IRAK-1-4 Inhibitor I 0.007 | ibrutinib 0.023 | [1] -0.034 | ralimetinib -0.067 | [2] 0.097 | [4] 0.03 | pinometostat 0.006 | [5] 0.001 | [6] 0.029
active: [3] 0.258

VTI1A (UniProt Q96AJ9)
UniProt Q96AJ9, sequence (Q96AJ9 whole entry, looked up): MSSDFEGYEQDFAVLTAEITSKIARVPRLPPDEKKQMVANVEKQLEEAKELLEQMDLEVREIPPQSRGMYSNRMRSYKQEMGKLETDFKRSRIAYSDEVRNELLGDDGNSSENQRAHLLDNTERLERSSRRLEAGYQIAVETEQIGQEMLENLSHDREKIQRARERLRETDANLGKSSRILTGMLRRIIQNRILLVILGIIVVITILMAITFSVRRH
inactive: IRAK-1-4 Inhibitor I 0.095 | ibrutinib 0.012 | [1] -0.009 | ralimetinib -0.111 | [2] 0.019 | [3] 0.005 | [4] 0.028 | pinometostat -0.016 | [5] 0.028 | [6] -0.01

VPS11 (UniProt Q9H270)
inactive: IRAK-1-4 Inhibitor I 0.115 | ibrutinib -0.038 | [1] -0.032 | ralimetinib 0.038 | [2] -0.069 | [4] 0.062 | pinometostat 0.011 | [5] 0.016 | [6] 0.031
active: [3] -0.375

WDR11 (UniProt Q9BZH6)
inactive: IRAK-1-4 Inhibitor I 0.009 | ibrutinib -0.112 | [1] -0.01 | ralimetinib -0.068 | [2] -0.018 | [3] -0.056 | [4] -0.047 | pinometostat 0 | [5] 0.069 | [6] 0.065

VPS51 (UniProt Q9UID3)
inactive: IRAK-1-4 Inhibitor I 0.016 | ibrutinib -0.015 | [1] 0.009 | ralimetinib 0.024 | [2] -0.042 | [3] -0.115 | [4] 0.001 | pinometostat 0.05 | [5] 0.033 | [6] 0.105

UTP14A (UniProt Q9BVJ6)
UniProt Q9BVJ6, sequence (Q9BVJ6 whole entry, looked up): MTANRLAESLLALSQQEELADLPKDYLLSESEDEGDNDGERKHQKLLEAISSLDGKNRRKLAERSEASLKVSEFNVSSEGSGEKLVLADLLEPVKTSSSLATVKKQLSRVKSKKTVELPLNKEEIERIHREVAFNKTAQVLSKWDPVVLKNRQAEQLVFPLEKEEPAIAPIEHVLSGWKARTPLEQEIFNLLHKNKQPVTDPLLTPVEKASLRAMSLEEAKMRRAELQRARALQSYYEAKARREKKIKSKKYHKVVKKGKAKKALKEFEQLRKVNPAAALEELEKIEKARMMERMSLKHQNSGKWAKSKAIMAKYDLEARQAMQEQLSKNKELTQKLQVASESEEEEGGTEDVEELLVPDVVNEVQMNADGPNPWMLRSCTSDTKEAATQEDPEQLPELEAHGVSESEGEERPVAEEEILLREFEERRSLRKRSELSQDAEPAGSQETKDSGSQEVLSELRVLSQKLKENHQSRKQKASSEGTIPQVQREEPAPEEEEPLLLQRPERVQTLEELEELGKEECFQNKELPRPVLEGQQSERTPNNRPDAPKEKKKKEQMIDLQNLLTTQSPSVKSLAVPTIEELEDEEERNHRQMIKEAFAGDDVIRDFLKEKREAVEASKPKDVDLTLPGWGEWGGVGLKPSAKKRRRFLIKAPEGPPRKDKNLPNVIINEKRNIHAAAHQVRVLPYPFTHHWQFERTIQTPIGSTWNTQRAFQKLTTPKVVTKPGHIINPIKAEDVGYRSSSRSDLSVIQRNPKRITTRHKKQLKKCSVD
inactive: IRAK-1-4 Inhibitor I -0.13 | ibrutinib -0.026 | [1] 0.088 | ralimetinib 0.11 | [2] 0.007 | [3] -0.113 | [4] 0.154 | pinometostat 0.262 | [5] 0.065
active: [6] -0.708

UTP4 (UniProt Q969X6)
inactive: IRAK-1-4 Inhibitor I 0.003 | ibrutinib 0.002 | [1] 0.02 | ralimetinib -0.07 | [2] 0.045 | [4] -0.014 | pinometostat -0.017 | [5] -0.019
active: [3] 0.233 | [6] 0.343

VPS33B (UniProt Q9H267)
inactive: IRAK-1-4 Inhibitor I -0.049 | ibrutinib -0.041 | [1] -0.068 | ralimetinib 0.057 | [2] -0.107 | [3] -0.178 | [4] 0.098 | pinometostat 0.156 | [5] 0 | [6] 0.049

UBE2J1 (UniProt Q9Y385)
UniProt Q9Y385, sequence (Q9Y385 whole entry, looked up): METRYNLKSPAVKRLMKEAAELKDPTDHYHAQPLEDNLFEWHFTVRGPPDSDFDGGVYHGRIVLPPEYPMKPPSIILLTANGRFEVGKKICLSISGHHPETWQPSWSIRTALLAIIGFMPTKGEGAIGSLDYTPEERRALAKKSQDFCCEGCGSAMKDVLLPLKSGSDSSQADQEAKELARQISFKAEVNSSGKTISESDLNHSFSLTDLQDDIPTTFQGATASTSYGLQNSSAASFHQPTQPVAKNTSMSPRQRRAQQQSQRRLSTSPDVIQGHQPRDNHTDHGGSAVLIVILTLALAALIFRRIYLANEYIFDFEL
inactive: IRAK-1-4 Inhibitor I -0.447 | ibrutinib 0.013 | [1] -0.077 | ralimetinib -0.02 | [2] -0.106 | [3] -0.284 | [4] 0.188 | pinometostat 0.096 | [5] 0.101 | [6] -0.047

USP15 (UniProt Q9Y4E8)
inactive: IRAK-1-4 Inhibitor I -0.028 | ibrutinib -0.034 | [1] 0.008 | ralimetinib -0.004 | [2] -0.067 | [3] -0.154 | [4] 0.012 | pinometostat 0.012 | [5] 0 | [6] -0.019

TMEM177 (UniProt Q53S58)
UniProt Q53S58, sequence (Q53S58 whole entry, looked up): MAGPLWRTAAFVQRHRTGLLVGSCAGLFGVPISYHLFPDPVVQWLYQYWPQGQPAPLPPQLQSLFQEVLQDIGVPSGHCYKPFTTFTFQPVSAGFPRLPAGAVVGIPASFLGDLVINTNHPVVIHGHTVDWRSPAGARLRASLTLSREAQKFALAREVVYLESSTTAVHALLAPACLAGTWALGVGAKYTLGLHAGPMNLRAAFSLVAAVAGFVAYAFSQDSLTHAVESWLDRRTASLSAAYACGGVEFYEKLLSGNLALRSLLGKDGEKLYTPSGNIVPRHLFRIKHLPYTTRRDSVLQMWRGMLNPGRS
inactive: IRAK-1-4 Inhibitor I 0.06 | ibrutinib 0.079 | [1] 0.007 | ralimetinib -0.068 | [2] -0.023 | [3] -0.131 | [4] 0.045 | pinometostat -0.02 | [5] -0.007 | [6] 0.028

UBLCP1 (UniProt Q8WVY7)
inactive: IRAK-1-4 Inhibitor I -0.029 | ibrutinib -0.072 | [1] -0.057 | ralimetinib -0.104 | [2] -0.061 | [3] -0.027 | [4] 0.191 | pinometostat 0.017 | [5] -0.023 | [6] -0.155

UFM1 (UniProt P61960)
inactive: IRAK-1-4 Inhibitor I 0.219 | ibrutinib 0.026 | [1] 0.003 | ralimetinib 0 | [2] -0.117 | [3] 0.06 | [4] 0.055 | pinometostat 0.013 | [5] -0.057 | [6] 0.133
